The nature of experiment [1]: small molecules captured by biotinylated probe aFSTL3 – biochemical, small-molecule microarray, fluorescence 635/667, stem cell growth factor project, primary screen (AID 1064).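 Note: measures binding of the biotinylated anti-FSTL3 antibody to printed compounds.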 Conditions: higher = more signal.
Experiment [2] is described as follows: binders from COS7 lysate, DM2A8 probe, primary screen, torsin A project, cell lysate, small-molecule microarray, fluorescence 635/667 (AID 1065). Conditions: higher = more signal, COS7 lysate expressing mutant human TOR1A.
Experiment [3] in a line: small molecules captured by biotinylated probe aFGF2 – biochemical, small-molecule microarray, fluorescence 635/667, stem cell growth factor project, primary screen (AID 1067).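 Note: measures binding of biotinylated aFGF2 protein to printed compounds on slides; z-score merges feature fluorescence and signal-to-noise across triplicate slides.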 Conditions: higher = more signal.
Experiment [4] is described as follows: small molecules captured by biotinylated probe aFGF10 – biochemical, small-molecule microarray, fluorescence 635/667, stem cell growth factor project, primary screen (AID 1071).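 Note: score merges 667 nm spot intensity and signal to noise from triplicate slides.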 Conditions: higher = more signal.
In experiment [5] the target is Neurogenic locus notch homolog protein 2 (Homo sapiens) (UniProt Q04721). Description: small molecules binding Notch2 protein – biochemical, small-molecule microarray, 635 nm fluorescence, stem cell growth factors, primary screen (AID 1073). Conditions: higher = more signal.
Neurogenic locus notch homolog protein 2 (Homo sapiens), sequence (Q04721 whole entry, looked up, canonical isoform): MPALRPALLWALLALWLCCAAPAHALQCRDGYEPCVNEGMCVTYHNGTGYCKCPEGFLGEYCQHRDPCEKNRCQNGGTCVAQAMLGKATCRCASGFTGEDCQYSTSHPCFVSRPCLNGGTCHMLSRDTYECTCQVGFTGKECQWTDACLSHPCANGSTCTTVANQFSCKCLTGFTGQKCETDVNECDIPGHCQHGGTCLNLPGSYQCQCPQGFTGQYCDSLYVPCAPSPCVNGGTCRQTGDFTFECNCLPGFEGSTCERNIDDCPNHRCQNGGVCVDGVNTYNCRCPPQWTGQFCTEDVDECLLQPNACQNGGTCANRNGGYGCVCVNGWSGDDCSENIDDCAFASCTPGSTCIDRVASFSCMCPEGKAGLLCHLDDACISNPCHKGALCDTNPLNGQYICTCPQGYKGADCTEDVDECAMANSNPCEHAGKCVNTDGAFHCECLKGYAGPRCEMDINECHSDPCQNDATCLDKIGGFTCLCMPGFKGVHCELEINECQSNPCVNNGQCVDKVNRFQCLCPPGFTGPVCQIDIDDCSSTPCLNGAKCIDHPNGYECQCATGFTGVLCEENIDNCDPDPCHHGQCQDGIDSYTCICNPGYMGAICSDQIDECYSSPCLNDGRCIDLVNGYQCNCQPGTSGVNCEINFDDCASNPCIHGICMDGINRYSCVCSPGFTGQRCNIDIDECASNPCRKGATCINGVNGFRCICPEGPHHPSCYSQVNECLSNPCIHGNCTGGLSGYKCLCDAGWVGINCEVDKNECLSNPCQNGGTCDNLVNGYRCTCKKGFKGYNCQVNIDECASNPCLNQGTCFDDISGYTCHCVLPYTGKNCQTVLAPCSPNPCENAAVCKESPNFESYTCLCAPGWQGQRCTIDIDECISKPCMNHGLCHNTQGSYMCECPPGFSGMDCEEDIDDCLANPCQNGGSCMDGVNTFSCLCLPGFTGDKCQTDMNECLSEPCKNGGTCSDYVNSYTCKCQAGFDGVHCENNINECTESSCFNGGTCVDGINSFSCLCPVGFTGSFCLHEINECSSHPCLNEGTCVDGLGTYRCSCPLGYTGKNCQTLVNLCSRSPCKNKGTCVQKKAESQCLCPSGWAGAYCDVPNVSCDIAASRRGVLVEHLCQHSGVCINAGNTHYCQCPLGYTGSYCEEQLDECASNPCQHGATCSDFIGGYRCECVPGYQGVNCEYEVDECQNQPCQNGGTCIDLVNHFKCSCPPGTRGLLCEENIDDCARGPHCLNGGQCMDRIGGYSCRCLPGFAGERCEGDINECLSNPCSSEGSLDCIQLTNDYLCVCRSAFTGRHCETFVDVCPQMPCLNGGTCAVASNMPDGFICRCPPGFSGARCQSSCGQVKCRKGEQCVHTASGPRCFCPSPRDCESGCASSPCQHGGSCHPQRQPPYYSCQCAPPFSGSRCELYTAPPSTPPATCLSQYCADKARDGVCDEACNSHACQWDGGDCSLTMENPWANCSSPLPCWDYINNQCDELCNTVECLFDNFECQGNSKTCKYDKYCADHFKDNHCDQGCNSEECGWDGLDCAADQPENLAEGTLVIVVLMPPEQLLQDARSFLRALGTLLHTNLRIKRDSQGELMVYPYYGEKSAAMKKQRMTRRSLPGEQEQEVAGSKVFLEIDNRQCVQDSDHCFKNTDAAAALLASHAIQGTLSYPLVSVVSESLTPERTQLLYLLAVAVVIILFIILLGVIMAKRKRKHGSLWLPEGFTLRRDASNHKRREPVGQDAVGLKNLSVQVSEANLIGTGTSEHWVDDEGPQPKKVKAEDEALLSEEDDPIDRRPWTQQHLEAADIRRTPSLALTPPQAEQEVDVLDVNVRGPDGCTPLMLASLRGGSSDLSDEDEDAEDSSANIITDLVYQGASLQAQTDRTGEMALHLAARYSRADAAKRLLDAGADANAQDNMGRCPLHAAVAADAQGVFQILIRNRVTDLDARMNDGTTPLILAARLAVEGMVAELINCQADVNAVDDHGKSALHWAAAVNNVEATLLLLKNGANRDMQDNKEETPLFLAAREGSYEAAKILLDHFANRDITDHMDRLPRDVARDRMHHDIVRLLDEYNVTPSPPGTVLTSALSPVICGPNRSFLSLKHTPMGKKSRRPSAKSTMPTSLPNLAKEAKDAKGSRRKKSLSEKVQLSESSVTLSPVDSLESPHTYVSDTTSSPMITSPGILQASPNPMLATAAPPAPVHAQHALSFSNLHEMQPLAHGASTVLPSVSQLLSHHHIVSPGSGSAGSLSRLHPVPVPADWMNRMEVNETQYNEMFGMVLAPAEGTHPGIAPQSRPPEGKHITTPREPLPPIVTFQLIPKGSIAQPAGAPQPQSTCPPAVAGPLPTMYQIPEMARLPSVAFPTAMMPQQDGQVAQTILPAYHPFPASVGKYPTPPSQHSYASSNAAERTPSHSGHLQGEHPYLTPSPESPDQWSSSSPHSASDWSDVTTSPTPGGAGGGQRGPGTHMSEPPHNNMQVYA
The target in experiment [6] is Pro-neuregulin-1, membrane-bound isoform (Homo sapiens) (UniProt Q02297). Description: small molecules binding neuregulin-1 protein – biochemical, small-molecule microarray, fluorescence 635/667, psychiatric disease protein project, primary screen (AID 1075).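 Note: score combines 667 nm spot fluorescence with signal to noise.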 Conditions: NRG1 binding, 635 nm fluorescence, higher = more signal.
Experiment [7] concerns Neuregulin-1 EGF-like domain. The experiment is described as follows: small molecules binding NRG1 EGF domain – biochemical, small-molecule microarray, 635 nm fluorescence, primary screen (AID 1081).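 Note: binding of the protein to compounds printed on small-molecule microarray slides.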 Conditions: higher = more signal.
Experiment [8] in a line: FRG1 expression reporter modulators in myotubes – cell-based, C2C12 myotubes, firefly/Renilla luciferase, luminescence, FRG1 inhibition for FSHD, primary screen (AID 1084). Conditions: FRG1 promoter luciferase, higher = more signal, called active from +8 up or from −8 down.
A short description of experiment [9]: small molecules captured by biotinylated probe aFST – biochemical, small-molecule microarray, fluorescence 635/667, stem cell growth factor project, primary screen (AID 1086).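 Note: score merges 667 nm fluorescence with signal-to-noise of each printed compound spot.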 Conditions: higher = more signal.
The nature of experiment [10]: binders of probe aHhip on microarray, primary screen, stem cell growth factor project, biochemical, small-molecule microarray, fluorescence 635/667 (AID 1087).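 Note: score merges spot fluorescence at 667nm with spot signal to noise ratio.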 Conditions: higher = more signal.
The test system of experiment [11] is PRMT1 (protein arginine N-methyltransferase 1). Description: small molecules binding arginine methyltransferase PRMT1 – biochemical, small-molecule microarray, 635 nm fluorescence, primary screen (AID 1088).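 Note: binding of Prmt1 protein to compounds spotted on small-molecule microarray slides.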 Conditions: higher = more signal.
Experiment [12] in a line: growth effects on S. cerevisiae YJM789 – YJM789 clinical isolate, OD600, 24 h, basal, primary screen (AID 1089).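 Note: growth of clinical yeast isolate S. cerevisiae YJM 789 seeded 1000 cells per well; test concentration not given here.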 Conditions: higher = more signal, called active from +8 up or from −8 down.
The nature of experiment [13]: S. pombe growth modifiers, basal conditions – strain 972, OD600, 24 h, no modulator, primary screen (AID 1090).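 Note: basal condition with compound alone and no growth modifier present; test concentration not given here.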 Conditions: S. pombe 972 growth, higher = more signal, called active from +8 up or from −8 down.
Experiment [14] can be described thus: budding yeast growth modifiers under rapamycin – strain BY4716, OD600, 96 h, primary screen (AID 1091). Note: test concentration not given here. Conditions: S. cerevisiae BY4716 + rapamycin, higher = more signal, called active from +8 up or from −8 down.
For experiment [15], the target named is Torsin-1A-interacting protein 2 (Homo sapiens) (UniProt Q8NFQ8). The experiment is described as follows: small molecules binding lysate-expressed LULL1 – cell lysate, human LULL1 lysate, 635/667 nm fluorescence, primary screen (AID 1092).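 Note: score merges per-feature 667 nm fluorescence with signal-to-noise.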 Conditions: small-molecule microarray, hLULL1 lysate binding, 635 nm fluorescence; higher = more signal.
Experiment [16] in a line: optical density change of DRC41 E. coli – strain DRC41, OD650, 24 h, E. coli filamentation project, primary screen (AID 1093).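 Note: MC1000 strain lacking acrAB efflux and sulA so SOS filamentation is blocked; test concentration not given here.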 Conditions: E. coli DRC41 growth, higher = more signal, called active from +8 up or from −8 down.
Experiment [17] can be described thus: probe aLefty2 binding to arrayed compounds – biochemical, biotinylated probe, 635/667 nm fluorescence, primary screen (AID 1094).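 Note: score merges spot fluorescence near 667 nm with spot signal-to-noise ratio.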 Conditions: small-molecule microarray, higher = more signal.
The test system of experiment [18] is Noggin (protein binding on small-molecule microarray). Description: small molecules binding Noggin protein – biochemical, 635/667 nm fluorescence, primary screen (AID 1095).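 Note: score merges 667 nm feature fluorescence with signal to noise over triplicate slides.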 Conditions: 635 nm fluorescence, higher = more signal.
For experiment [19], the target named is Neurogenic locus notch homolog protein 3 (Homo sapiens) (UniProt Q9UM47). Description: small molecules binding NOTCH3 protein – biochemical, 635/667 nm fluorescence, primary screen (AID 1096). Conditions: small-molecule microarray, 635 nm fluorescence, higher = more signal.
Neurogenic locus notch homolog protein 3 (Homo sapiens), sequence (Q9UM47 whole entry, looked up): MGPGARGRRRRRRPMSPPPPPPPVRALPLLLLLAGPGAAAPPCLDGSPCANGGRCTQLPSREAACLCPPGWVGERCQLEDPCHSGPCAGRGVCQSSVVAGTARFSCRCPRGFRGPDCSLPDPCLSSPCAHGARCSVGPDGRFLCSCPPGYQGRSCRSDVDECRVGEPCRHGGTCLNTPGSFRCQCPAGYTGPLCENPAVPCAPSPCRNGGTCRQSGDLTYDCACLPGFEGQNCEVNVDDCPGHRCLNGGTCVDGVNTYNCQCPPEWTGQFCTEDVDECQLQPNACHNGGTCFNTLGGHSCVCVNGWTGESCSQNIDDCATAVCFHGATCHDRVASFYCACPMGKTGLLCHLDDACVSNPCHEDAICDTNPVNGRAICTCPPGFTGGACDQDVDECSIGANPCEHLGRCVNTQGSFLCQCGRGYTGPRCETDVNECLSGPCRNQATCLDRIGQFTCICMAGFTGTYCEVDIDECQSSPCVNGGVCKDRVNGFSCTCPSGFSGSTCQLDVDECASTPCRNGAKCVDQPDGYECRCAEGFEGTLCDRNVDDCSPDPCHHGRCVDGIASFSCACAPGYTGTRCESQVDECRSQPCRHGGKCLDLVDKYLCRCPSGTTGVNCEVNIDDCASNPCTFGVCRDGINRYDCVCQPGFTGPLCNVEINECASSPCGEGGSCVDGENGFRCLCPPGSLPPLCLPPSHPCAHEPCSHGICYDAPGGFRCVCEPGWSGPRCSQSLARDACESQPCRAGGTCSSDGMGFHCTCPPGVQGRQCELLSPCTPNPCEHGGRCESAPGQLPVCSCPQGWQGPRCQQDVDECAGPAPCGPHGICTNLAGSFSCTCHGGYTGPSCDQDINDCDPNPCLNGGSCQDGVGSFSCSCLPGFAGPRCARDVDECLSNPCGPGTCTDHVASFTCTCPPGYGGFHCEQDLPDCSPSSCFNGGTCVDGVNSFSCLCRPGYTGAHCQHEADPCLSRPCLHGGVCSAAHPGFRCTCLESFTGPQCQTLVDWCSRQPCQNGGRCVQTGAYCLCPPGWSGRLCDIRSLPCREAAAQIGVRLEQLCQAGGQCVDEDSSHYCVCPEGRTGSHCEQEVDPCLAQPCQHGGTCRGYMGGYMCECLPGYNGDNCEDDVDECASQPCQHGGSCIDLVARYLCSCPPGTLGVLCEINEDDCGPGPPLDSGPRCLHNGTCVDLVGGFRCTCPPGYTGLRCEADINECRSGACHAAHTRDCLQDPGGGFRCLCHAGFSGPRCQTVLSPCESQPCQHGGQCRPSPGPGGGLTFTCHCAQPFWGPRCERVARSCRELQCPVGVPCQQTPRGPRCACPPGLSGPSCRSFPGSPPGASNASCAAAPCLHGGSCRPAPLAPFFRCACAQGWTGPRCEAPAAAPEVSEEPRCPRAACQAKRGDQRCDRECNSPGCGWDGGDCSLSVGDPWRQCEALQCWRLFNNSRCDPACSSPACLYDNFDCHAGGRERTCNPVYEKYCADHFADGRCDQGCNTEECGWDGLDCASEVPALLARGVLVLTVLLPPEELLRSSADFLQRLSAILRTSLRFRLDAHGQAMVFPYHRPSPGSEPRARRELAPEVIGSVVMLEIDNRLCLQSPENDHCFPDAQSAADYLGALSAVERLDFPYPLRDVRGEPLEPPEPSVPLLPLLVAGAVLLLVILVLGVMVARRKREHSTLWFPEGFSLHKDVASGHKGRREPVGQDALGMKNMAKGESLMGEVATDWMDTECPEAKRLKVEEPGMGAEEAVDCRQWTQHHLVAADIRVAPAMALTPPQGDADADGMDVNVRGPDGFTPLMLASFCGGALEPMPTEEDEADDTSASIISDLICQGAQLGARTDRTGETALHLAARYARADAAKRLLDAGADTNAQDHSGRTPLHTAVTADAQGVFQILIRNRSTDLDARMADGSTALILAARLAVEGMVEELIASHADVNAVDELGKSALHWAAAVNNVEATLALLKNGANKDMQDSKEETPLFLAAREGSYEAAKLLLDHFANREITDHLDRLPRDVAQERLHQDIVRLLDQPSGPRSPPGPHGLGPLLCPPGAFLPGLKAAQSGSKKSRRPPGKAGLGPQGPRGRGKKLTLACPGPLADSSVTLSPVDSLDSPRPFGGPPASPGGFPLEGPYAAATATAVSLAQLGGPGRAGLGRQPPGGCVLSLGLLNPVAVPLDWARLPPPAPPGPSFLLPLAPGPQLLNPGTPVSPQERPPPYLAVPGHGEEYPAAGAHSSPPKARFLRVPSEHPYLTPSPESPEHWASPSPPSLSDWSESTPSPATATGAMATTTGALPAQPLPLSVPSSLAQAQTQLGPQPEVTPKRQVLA
A short description of experiment [20]: probe aEGFR binding to arrayed compounds – biochemical, biotinylated probe, 635/667 nm fluorescence, primary screen (AID 1097).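 Note: probe is a biotinylated anti-EGFR antibody binding compounds printed on slides; score combines fluorescence near 667 nm and signal to noise of each spot.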 Conditions: small-molecule microarray, higher = more signal.

Structures are written as SMILES. Activity calls are given as the source filed them.

`CCCCC(=C=CC[C@H](O)c1ccccc1OCCO)C[C@H](O)COCc1ccccc1`: the composite z-score in [1] is -0.0094; in experiment [2], 0.273; in experiment [3] it was -0.12; in experiment [4], -0.249; in [5], -0.673; in experiment [6], 0.716. Besides, the composite z-score is 0.554 in [7]; 0.324 in experiment [9]; -0.0296 in experiment [10]; -0.0855 in experiment [11]; 1.03 in experiment [15]; -0.145 in experiment [17]. In addition, the composite z-score in experiment [18] is -0.142; in [19], -0.171; in experiment [20] it was -0.12. Besides, the z-score in [8] is -1.01 (inactive); in [12], 0.115 (inactive); in experiment [13], -0.729 (inactive); in [14], -0.659 (inactive); in experiment [16], 0.0754 (inactive).

On to `CC(C)NC(=O)[C@@]1(C)c2ccccc2C(=O)N(Cc2cc(F)cc(C(F)(F)F)c2)[C@H]1c1ccc(CO)cc1`, for which the composite z-score in [1] was 0.0059; in experiment [2] it was 0.0214; in [3], 0.0368; in experiment [4] it was 0.888; in experiment [5], 1.54; in [6], 0.341. For the same molecule, the composite z-score in [7] is 1.17; in experiment [9], 0.298; in experiment [10] it was -0.134; in [11], 0.86; in experiment [15], 1.76; in experiment [17], 0.119. The composite z-score was 0.371 in [18], 0.364 in [19] and 0.034 in experiment [20]. In addition, the z-score is -1.31 (inactive) in [8]; -0.0639 (inactive) in experiment [12]; 0.102 (inactive) in experiment [13]; -0.623 (inactive) in experiment [14]; 0.341 (inactive) in experiment [16].

For the molecule `C=CC[C@@H]1C=C[C@H](ON=Cc2ccc(C(=O)N3[C@H](c4ccc(C)cc4)[C@@H](C)CC[C@H]3C(=O)OC)cc2)[C@@H](CO)O1`, the composite z-score in [1] is -0.482; in [2], 0.835; in experiment [3], -0.0687; in experiment [4], 0.304; in experiment [5] it was 0.842; in [6], 0.0373. Moreover, the composite z-score in [7] was 0.586; in [9], 0.108; in experiment [10], -0.0994; in [11], 0.537; in experiment [15], 0.531; in [17], -0.0741. Moreover, the composite z-score in experiment [18] is 0.709; in [19], 0.162; in experiment [20], -0.0223. In addition, the z-score in [8] was 0.274 (inactive); in experiment [12] it was -1.33 (inactive); in experiment [13], -0.119 (inactive); in [14], -0.733 (inactive); in [16], 1.35 (inactive).

Regarding `CC(=O)OC[C@H]1O[C@@H](ON=C(C)CCN2CCc3nc(-c4ccccc4)c(-c4ccccc4)cc3C2)[C@H](OC(C)=O)[C@@H](OC(C)=O)[C@@H]1OC(C)=O`, the composite z-score in [1] is -0.209; in experiment [2], 0.217; in [3] it was -0.213; in [4], 0.958; in experiment [5] it was 1.11; in experiment [6] it was 0.817. For the same molecule, the composite z-score amounted to 0.992 in experiment [7]; 0.473 in experiment [9]; 0.21 in [10]; 1.51 in [11]; 2.27 in [15]; 0.0754 in [17]. Besides, the results for the composite z-score in [18], in [19] and in experiment [20] were 0.591, 1.09 and 0.0291, respectively. The z-score was 0.66 (inactive) in [8]; 0.0264 (inactive) in experiment [12]; -1.03 (inactive) in experiment [13]; -3.53 (inactive) in experiment [14]; -0.395 (inactive) in [16].

Turning to `COc1cccc([C@@H]2Oc3ccc(Br)cc3C(=O)[C@H]2O)c1`, the composite z-score in experiment [1] is -0.614; in experiment [2] it was 0.291; in [3], -0.0291; in experiment [4], 0.783; in [5] it was 0.458; in [6], 0.297. The composite z-score in experiment [7] is 0.972; in experiment [9] it was 0.0846; in [10] it was 0.235; in experiment [11] it was -0.366; in experiment [15] it was 1.49; in experiment [17], -0.0615. Besides, the composite z-score was 1.13 in experiment [18], 0.834 in experiment [19] and -0.0828 in experiment [20]. Moreover, the z-score in experiment [8] is 3.62 (inactive); in [12] it was -2.84 (inactive); in experiment [13] it was -10.6 (active); in experiment [14], -1.5 (inactive); in [16], 0.9 (inactive).
